# According to PubChem BioAssay AID488 (PCMD, 2006):
# Screen size: about 62,000 compounds; about 40 (0.06%) were called active. The full list was thinned out, with actives kept by preference. Values without a mark were called inactive. Cut-off read from the data, not from the text of the source: active = inhibition above about 22% (passing the limit was not always enough); inconclusive = no clear call, values can overlap the other calls.
# Biological target: Cathepsin B (Homo sapiens) (UniProt P07858)
# Assay: human cathepsin B blockade, pooled library – biochemical, compound mixtures, AMC fluorescence, primary screen (AID 488);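 note: 0% = enzyme without compound and 100% = no enzyme blank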
# Conditions: Purified cathepsin B, AMC dipeptide fluorescence, stronger effect = higher value,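 ten-compound pools at 5 µM per compound and 50 µM total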
row,SMILES,inhibition
1,CCC(=O)c1ccc(OCC(O)CN2CCN(c3cccc(C(F)(F)F)c3)CC2)cc1 (stereo not given),2.81%
2,Cc1cc(NC(=O)COn2nnc3ccccc32)no1,1.15%
3,CC(=O)c1cc(-c2ccccc2)[nH]c1N1CCCC1,2.3%
4,COc1nc(NCc2ccc(Cl)cc2)nc(OC)n1,6.46%
5,Cc1cccc(OCc2nnc(SCn3nnc4ccccc4c3=O)o2)c1,-0.48%
6,CC1=NCCN1S(=O)(=O)c1ccc(Br)c(C)c1,-3%
7,Cc1ccc(SCCN2C(=O)NC(C)(C)C2=O)cc1,3.79%
8,CCOC(=O)c1c(CN2CCOCC2)n(-c2ccccc2)c2ccc(O)cc12,4.31%
9,O=C1CC(c2ccccc2)C(=O)N1c1cccc(O)c1 (stereo not given),-1.1%
10,C=CCn1c(SCc2cc(C(=O)OC)c(C)o2)nnc1-c1ccncc1,-5.06%
11,Cc1nc2nc[nH]n2c(=O)c1NC(=O)c1cccc(OCC(C)C)c1,0.08%
12,NC(=O)CSC1=Nc2ccccc2C2=NC(CCC(=O)NCc3ccc(F)cc3)C(=O)N12 (stereo not given),0.205%
13,CC(C)C[C@H](NC(=O)[C@@H]1O[C@H]1C(=O)O)C(=O)NCCCCN=C(N)N,99.7% (active)
14,Cc1cc(-n2nc(C)cc2C)n2ncc(-c3ccccc3)c2n1,-1.95%
15,COc1cc(=O)[nH]c(=O)n1C(=O)Cc1ccccc1,3.21%
16,N#CCCn1ncc2ccccc21,-3.63%
17,CC(C)C(c1nnnn1Cc1ccccc1)N1CCC(C(N)=O)CC1 (stereo not given),-1.51%
18,Cc1nnc(SCC(=O)NCc2ccccc2)s1,-1.96%
19,CC1(C)Oc2ccc(C(=O)N3CCOCC3)cc2N(CC(=O)Nc2ccccc2)C1=O,-0.39%
20,CN(C(=O)c1ccccn1)c1nnc(-c2ccccn2)s1,4.35%
21,O=C(Cn1cnc2c(cnn2-c2ccc(F)cc2)c1=O)NCCc1ccccc1,-5.56%
22,CCCCN(CC)C(=O)CN(C)S(=O)(=O)c1cccc2nsnc12,0.445%
23,COc1cccc(NS(=O)(=O)c2ccc3[nH]cc(C(=O)NCCCOC(C)C)c(=O)c3c2)c1,5.5%

row,SMILES,inhibition
1,Cc1nc2ccc(S(=O)(=O)NC(C(=O)N3CCCCCC3)C(C)C)cc2s1 (stereo not given),6.23%
2,CC(C)c1ccc(-c2nn[nH]n2)cc1,4.54%
3,Cc1noc(C)c1S(=O)(=O)Nc1ccc(C(=O)O)cc1,5.64%
4,Cc1ccccc1S(=O)(=O)Cc1ccc(C(=O)NCCN2CCCCC2C)o1 (stereo not given),3.67%
5,C=C1c2cc(CC)ccc2NC(=O)N1c1ccc(C)cc1,5.66%
6,C/C(Cl)=C\Cn1c(Nc2cccc(C)c2)nc2c1c(=O)n(C)c(=O)n2C,5.3%
7,COc1ccc(OC)c(NC(=O)CSc2nc3cccnc3n2C)c1,-8.48%
8,CCN(CC)C(=O)c1sc(NC(=O)c2ccco2)c(C#N)c1C,7.73%
9,CCCC(CCC(=O)OC)(C(=O)OCC)c1csc(N)n1 (stereo not given),6.54%
10,O=C(CC1Nc2ccccc2NC1=O)Nc1ccccc1 (stereo not given),2.4%
11,Cc1cc(C)nc(-n2nc(C)cc2NC(=O)c2ccc(Br)o2)n1,6.29%
12,CCOC(=O)Cc1csc(NC(=O)CN(C)S(=O)(=O)c2ccc3c(c2)CCC(=O)N3)n1,3.69%
13,CCNc1nc(SCCOc2ccccc2)nc(N(C)C)n1,3.91%
14,N#Cc1cccc(NC(=O)CCC2CCCC2)c1,0.985%
15,CC(=O)c1c(N2CCOCC2)nc(=S)n(Cc2ccccc2)c1C,-2.31%
16,O=C(NCc1cccnc1)c1ccc(CS(=O)(=O)c2ccc(Br)cc2)o1,3.93%
17,O=C(Cn1c(-c2ccc(Cl)cc2)noc1=O)N1CCN(c2ccccc2F)CC1,-2.31%
18,C=CCNC(=O)c1cc(-c2ccccc2O)on1,-1.28%
19,CS(=O)(=O)c1ccc2nc(NC(=O)C3C4C=CC(C4)C3C(=O)O)sc2c1 (stereo not given),0.27%
20,C=CCn1c(SCc2csc(C)n2)nc2scc(-c3ccc(C)o3)c2c1=O,5.42%
21,COc1ccccc1-n1cnc2cc(NS(=O)(=O)c3ccccc3)ccc21,4.81%
22,CCCc1nc(N)nc2c1C(=O)CC(C)(C)C2,3.17%
